# Compound activity deposited in PubChem by National Center for Advancing Translational Sciences (NCATS).
# APE1 inh – blocks human APE1 abasic DNA cleavage; P27695; recombinant APE1, TAMRA/BHQ-2 abasic DNA cleavage fluorescence; Potency, µM (titrated, usually from 65.8 µM), inactives show at the highest dose activity change, negative = inhibition, most hits filed as inhibitors; hit rate 0.35% among 350,000; AID 2517;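 further: plate controls were vehicle for no effect and reference inhibitor for full effect; nearly all actives have a fitted effect of over 55% in size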
# Target sequence (P27695 whole entry, looked up): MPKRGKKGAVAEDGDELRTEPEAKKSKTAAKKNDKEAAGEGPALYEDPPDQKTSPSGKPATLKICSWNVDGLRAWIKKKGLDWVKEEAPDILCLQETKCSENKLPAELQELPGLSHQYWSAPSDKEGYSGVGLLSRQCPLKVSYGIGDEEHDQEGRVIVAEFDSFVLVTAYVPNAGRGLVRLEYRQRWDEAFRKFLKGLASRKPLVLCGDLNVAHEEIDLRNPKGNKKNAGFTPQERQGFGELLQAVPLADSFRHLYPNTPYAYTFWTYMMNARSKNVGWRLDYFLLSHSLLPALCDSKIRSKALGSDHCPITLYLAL
#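 Enzyme (0.75 nM final) and test compound are incubated 15 min at room temperature before adding 50 nM quenched THF abasic-site duplex. Cleavage dequenches TAMRA, followed at 525/598 nm over three reads one minute apart.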
# JMJD2E inh – blocks human JMJD2E demethylase activity. B2RXH2. JMJD2E catalytic domain, FDH-coupled NADH fluorescence (FDH is formaldehyde dehydrogenase). Potency, µM (top dose mostly 57.1 µM), for inactives: at the top dose activity change, negative = inhibition, most hits filed as inhibitors. hit rate 1.6% among 230,000. AID 2147; active means well fitted inhibition curve with a large enough effect, not every such curve was filed as active; inconclusive means small, poorly fitted or top-dose-only effect, or another doubt; inactive means no such curve, though single readings can be large or run the other way;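 further: 0% = wells with enzyme and -100% = buffer wells without enzyme; nearly all actives have a fitted effect of over 50% in size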
# Target sequence (B2RXH2 1-337 limits assumed): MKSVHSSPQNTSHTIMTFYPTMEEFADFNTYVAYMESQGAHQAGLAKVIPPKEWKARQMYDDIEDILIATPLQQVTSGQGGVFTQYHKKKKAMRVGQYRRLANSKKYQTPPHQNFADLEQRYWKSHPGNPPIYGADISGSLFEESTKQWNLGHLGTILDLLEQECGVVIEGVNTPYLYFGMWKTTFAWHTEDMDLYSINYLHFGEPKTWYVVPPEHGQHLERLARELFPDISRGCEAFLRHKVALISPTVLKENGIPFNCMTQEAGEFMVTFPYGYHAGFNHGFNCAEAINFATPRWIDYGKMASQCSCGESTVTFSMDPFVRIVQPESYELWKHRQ
# L3MBTL1 inh – L3MBTL1 (human) inhibition | AlphaScreen L3MBTL1–H3K9me1 peptide binding | Potency, µM (series often up to 57.1 µM), for inactives: at the top dose activity, negative = inhibition, usual class: inhibitors | hit rate 0.66% among 230,000 | AID 485360; further: nearly all actives have a fitted effect of over 60% in size
#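 Displacement of a biotinylated histone H3(1-15) peptide monomethylated at Lys9 (75 nM) from L3MBTL1 (50 nM) was measured by AlphaScreen after a 30 min room-temperature compound incubation; cefsulodin titration served as intraplate control.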
# BLM helicase inh – inhibitors of human Bloom syndrome helicase BLM; P54132; recombinant BLM DNA unwinding, fluorescence dequenching; Potency, µM (top dose mostly 56.1 µM), inactives show at the highest dose activity change, negative = inhibition, most hits filed as inhibitors; hit rate 0.2% among 350,000; AID 2528;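 further: plate controls were vehicle for no effect and no enzyme for full effect; nearly all actives have a fitted effect of over 35% in size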
# RECQ1 inh-1 – blocks DNA unwinding by human RECQ1 | hit rate 0.54% among 240,000 | P46063 | RECQ1 DNA unwinding, red fluorescence kinetic read | Potency, µM (doses to about 57.3 µM), for inactives: at the highest dose activity, negative = inhibition, actives largely listed as inhibitors;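 further: plate controls were vehicle for no effect and no enzyme for full effect; nearly all actives have a fitted effect of over 30% in size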
#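 RECQ1T1 50 nM; forked duplex (20 bp + 30-nt ss tails) 200 nM, ATP 2 mM final; pH 8.0, 2 mM MgCl2, 2.5 ug/ml poly(dI-dC); 15 min compound preincubation; discontinuous kinetic read over 2 h at RT.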
# RECQ1 inh conf – confirmation of human RECQ1 helicase inhibitors; shares compounds with RECQ1 inh-1; RECQ1 helicase DNA unwinding, fluorescence; Potency, µM (doses to about 229 µM), inactives show top-dose activity change, negative = inhibition, most hits filed as inhibitors; hit rate 28% among 610; further: nearly all actives have a fitted effect of over 45% in size
# RECQ1 ADP FP – ADP displacement flagged in RECQ1 inhibitor counter-screen | shares compounds with RECQ1 inh-1 | ADP fluorescence polarization displacement counterscreen | Potency, µM (highest dose often 228 µM), without a hit: at the highest dose activity change, negative = inhibition, most hits filed as inhibitors | hit rate 27% among 530 | AID 2711; further: nearly all actives have a fitted effect of over 45% in size
# RECQ1 inh-2 – blocks human RECQ1 DNA unwinding | Potency, µM (series often up to 119 µM), for inactives: top-dose activity, negative = inhibition, most hits filed as inhibitors | shares compounds with RECQ1 inh-1 | recombinant RECQ1 DNA unwinding, red fluorescence | hit rate 15% among 1,100; further: nearly all actives have a fitted effect of over 50% in size
# The depositor's hits bear a star; i = inactive; ? = inconclusive; . = no result shown; [ ] = dose if it differs, or a comment. Many of the other results were omitted from the sample, so hits are more common in it than they were. Unless noted, the call rests on the fitted dose curve; in most records, active means well fitted curve in the direction sought with a large enough effect; inconclusive means small, poorly fitted or top-dose-only effect, or another doubt; inactive means no such curve, though single readings can be large; an effect the other way counts as inactive or inconclusive. Unless noted, on the % scale 0 is the no-effect control and ±100 the full control effect; potency means the concentration at half of the fitted maximal effect.
SMILES,APE1 inh,JMJD2E inh,L3MBTL1 inh,BLM helicase inh,RECQ1 inh-1,RECQ1 inh-2,others
COc1cc(OC)cc(C(=O)NNC(=O)c2ccccc2Br)c1,-8%,-1%,1%,0%,-2%,.,
COc1ccccc1NC(=O)c1cc(S(=O)(=O)N2CCc3ccccc32)ccc1F,82%,.,.,1%,.,.,
COCCN(C(=O)C1CCC1)c1nnc(-c2cccnc2)s1,3%,-6%,.,2%,-11%,.,
COc1ccc(NC(=O)CN(C)CC(=O)c2c(C)[nH]c3ccccc23)cc1,3%,.,-4%,.,.,.,
Cc1ccc(Cl)cc1N1CCN(C(=O)c2cccn2-c2nnc(N3CCCCC3)s2)CC1,.,.,.,-4%,.,.,
CCNc1ccc(Br)cc(C(=O)/C=C/c2ccc3c(c2)OCO3)c1=O,?,14µM*,20µM*,-25%,?,?,
O=C(N/N=C/c1ccc(-c2ccc(S(=O)(=O)Nc3ncccn3)cc2)o1)c1cc2ccccc2cc1O,?,?,.,?,3.5µM*,.,RECQ1 inh conf=45µM*;RECQ1 ADP FP=-12%[91.9 µM]
Cc1ccc(NC(=O)C(NCc2ccccn2)c2ccccc2)cc1 (centres undefined),-5%,-4%,.,0%,0%,.,
Cc1ccc(-c2cn3cccnc3n2)cc1NC(=O)c1ccc(Br)o1,10%,?,2%,-3%,-13%,.,
Cc1ccc(-c2cc(C(=O)N3CCN(C4CCS(=O)(=O)C4)CC3)c3ccccc3n2)cc1 (centres undefined),32%,.,-2%,.,.,.,
CC1(C)N=C(c2cccs2)C(C)(C)N1O,1%,-3%,-1%,2%,-16%,.,
COCCCn1c(=O)/c(=C\c2ccccc2OC(C)C)s/c1=C(/C#N)C(=O)Nc1ccc(C(=O)O)cc1,-2%,-8%,-9%,-8%,?,?,
Cc1cc([N+](=O)[O-])nn1CC(=O)NCCCn1ccnc1,-8%,-8%,-6%,-4%,i,.,
CC(C)(C)N1C(=O)c2ccc(C(=O)O)cc2C1=O,4%,2%,2%,0%,i,.,
O=C(CN1C(=O)NC(c2ccccc2)(c2ccccc2)C1=O)NCc1ccco1,-3%,.,-17%,.,.,.,
CCOC(=O)C1(CC2CC2)CCN(S(=O)(=O)/C=C/c2ccccc2)CC1,6%,-6%,26%,-5%,?,-17%,
O=C1C(=O)C(c2cc(O)c(O)c(O)c2)Oc2cc(O)cc(O)c21 (centres undefined),.,.,.,.,.,.,RECQ1 inh conf=1µM*
Cn1c(-c2ccccc2)cc(=O)c2ccccc21,-5%,2%,8%,-1%,i,.,
Cc1ccc(OCc2ccc(C(=O)Nc3ccc(C(N)=O)cc3)o2)c([N+](=O)[O-])c1,-4%,24%,5%,-1%,?,?,
Cc1nn(-c2ccccc2)c2c1C(c1cccs1)C(C#N)=C(N)O2 (centres undefined),4%,-23%,.,-5%,7%,.,
O=C(CCNS(=O)(=O)c1ccccc1)N1CCCC1,21%,.,.,-2%,.,.,
COc1ccc(-c2nc(-c3ccccc3)c(Nc3ccc4ccccc4c3)o2)cc1,-3%,?,.,-2%,3%,.,
O=C(O)c1ccc(N=C2SCC(=O)N2Cc2ccccc2)cc1,3%,15%,0%,2%,-6%,.,
O=[N+]([O-])c1ccccc1/C=N/OCc1ccccc1,0%,.,.,-1%,.,.,
CN(c1ccc(F)cc1)S(=O)(=O)c1ccc(Cl)c(C(=O)Nc2ccc3c(c2)CCC3)c1,10%,4%,5%,-2%,32µM*,-16%,
SMILES,APE1 inh,JMJD2E inh,L3MBTL1 inh,BLM helicase inh,RECQ1 inh-1,RECQ1 inh-2,others
Fc1cccc(F)c1/C=N/NC(=S)Nc1cccnc1,12%,-21%,-17%,0%,i,.,
CC(=O)N1c2ccc(S(=O)(=O)N(C)Cc3ccco3)cc2CC1C (centres undefined),1%,.,.,-3%,.,.,
CCC1S/C(=C(\C#N)C(=O)NCc2ccco2)N(c2ccc(Br)cc2)C1=O (centres undefined),-5%,-3%,.,-6%,i,.,
Nc1nc(Nc2cccc(Cl)c2)nc(NCc2ccco2)c1[N+](=O)[O-],-1%,-7%,-29%,?,?,79µM*,
COc1ccc(NC2=C(NCCO)C(=O)c3ccccc3C2=O)cc1,1%,?,?,-13%,-5%,.,
Cc1[nH]c2ccc3ncccc3c2c1C,2%,2%,-21%,0%,-1%,.,
O=S(=O)(c1ccc2nc(-c3ccco3)c(-c3ccco3)nc2c1)N1CCOCC1,?,?,-88%,14µM*,32µM*,15%,
COc1ccc(CN2C(=O)c3ccccc3C2C(=O)NC2CCCC(C)C2C)c(OC)c1 (centres undefined),1%,-1%,.,-9%,3.2µM*,-10%,RECQ1 inh conf=-6%[114 µM];RECQ1 ADP FP=19%[91.9 µM]
COC(=O)C1CCC(C)(C(=O)Nc2ccccc2)C1(C)C (centres undefined),-3%,-2%,6%,-2%,8%,.,
C=CCNC(=O)c1onc(CSc2cccc(OC)c2)c1C(=O)O,1%,-4%,13%,1%,-6%,.,RECQ1 inh conf=6%;RECQ1 ADP FP=?
O=C(NCC1CCCO1)c1ccc(CS(=O)(=O)c2c(Cl)cccc2Cl)o1 (centres undefined),-6%,1%,.,4%,-7%,.,
COc1cccc(Cn2nnc3c(=O)[nH]c(C4CCCN(C(=O)c5ccc(C)cc5)C4)nc32)c1 (centres undefined),.,.,.,-4%,.,.,
COc1cnc(-c2ccccn2)nc1Sc1ccccc1,-5%,7%,?,5%,-7%,.,
CCCCN(C(=O)C(C)(C)Oc1ccc(Cl)cc1)c1c(N)n(CCC)c(=O)[nH]c1=O,-10%,.,13%,.,.,.,
CCCCOC(=O)CSC1=C(C#N)C(c2ccccc2OC)C(C#N)C(=O)N1 (centres undefined),-4%,-1%,-5%,-5%,14µM*,?,
Cc1ccc(S(=O)(=O)Nc2ccc(N3CCCCC3)cc2)cc1,5%,-4%,-21%,-7%,?,-8%,
Cc1cc(O)cc(O)c1C(=O)OC1(C)C(=O)C=C2C=C(/C=C/C(=O)O)OC=C2C1=O (centres undefined),14µM*,?,.,84%,28µM*,?,
Cn1c(CO)cnc1S(=O)(=O)Cc1ccc(Cl)cc1,12%,4%,3%,0%,?,-10%,
